# According to PubChem BioAssay (Tox21):
# Records with an inconclusive call do not appear. Entries that show only a call come without a potency. Unmarked numbers belong to inactive results. The source made the active and inactive calls. Calls come from the whole dose curve; as a rule, active = well fitted inhibition curve with a large enough effect in the repeat runs; inconclusive = weak or mixed curves, or effect the other way; inactive = no such curve, though single readings can be large or run the other way.
# Molecular target: Nuclear receptor ROR-gamma (Homo sapiens) (UniProt P51449)
# Assay: qHTS assay to identify small molecule antagonists of the retinoid-related orphan receptor gamma (ROR-gamma) signaling pathway (AID 1159521; note: nearly all actives have a fitted effect of over 50% in size; for activity change, negative = inhibition: top concentration of the series differs between compounds)
# Conditions: Tet-on RORgamma CHO cells, RORE-luciferase, 16 h; series mostly up to 92.4 µM
# Description: U.S. Tox21 Program National Center for Advancing Translational Sciences [NCATS] NIH Chemical Genomics Center [NCGC] U.S. Environmental Protection Agency [EPA] National Institutes of Environmental Health Sciences [NIEHS] National Toxicology Program [NTP] U.S. Food and Drug Administration [FDA] Tox21 Assay Overview: Nuclear steroid hormone receptors are involved in many biological processes including inflammatory responses, cell proliferation, and apoptosis. Environmental factors or compounds disrupting these nuclear receptor pathways and gene expression may promote susceptibility to immunotoxicants and autoimmune diseases. One important group of these expression factors are the retinoid-related orphan receptors. To assess compounds that may interfere with the retinoid-related orphan receptor gamma (ROR-gamma) transcription factor, a cell-based luciferase assay was used. The CHO cell-based assay utilizes a TET-inducible ROR expression factor and ROR response element-LUC reporter gene. Reporter gene activity was induced using Doxycycline Hyclate and measured after 16 hr incubation. Tet-on ROR gamma CHO cells were used to screen against the Tox21 10K compound library for ROR gamma antagonists by quantification of decreased reporter gene activity in terms of decreased luminescence.
# Tox21 Assay Protocol Summary: Tet-on ROR gamma CHO cells were dispensed at 1,000 cells in 4 uL of culture medium per well into white wall/solid bottom 1536-well plates using a Multidrop Combi (Thermo Scientific, Waltham, MA) dispenser. Following incubation at 37 C and 5% CO2 for 4 hr, 23 nL of compounds dissolved in DMSO, positive controls or DMSO only were transferred by a Pintool station (Kalypsys, San Diego, CA) and after 2 hr incubation at 37 C, one ul of 1 uM (final concentration) of Doxycycline Hyclate was added to all the wells by using a Flying Reagent Dispenser (FRD) (Aurora Discovery, San Diego, CA). After 16 hr incubation at 37 C and 5% CO2, 5 uL of ONE-Glo reagent (Promega Corporation, Madison, WI) was added to each assay plate using FRD. After 30 min incubation at room temperature, luminescence was quantified on a ViewLux plate reader (Perkin Elmer, Waltham, MA).
# Potency is the fitted concentration of half-maximal effect.
Structure (SMILES),Potency,"activity change, negative = inhibition"
CC(=O)O[C@@]12CO[C@@H]1C[C@H](O)[C@@]1(C)C(=O)[C@H](O)C3=C(C)[C@@H](OC(=O)[C@H](O)[C@@H](NC(=O)OC(C)(C)C)c4ccccc4)C[C@@](O)([C@@H](OC(=O)c4ccccc4)[C@H]21)C3(C)C,inactive,–
CCCCCC(=O)OCCc1ccccc1,inactive,–
CC1=CCC(O)(C(C)C)CC1 (stereo not given),inactive,–
CC(C)(C#N)Nc1nc(Cl)nc(NC2CC2)n1,inactive,–
Cc1nc2ccc(CN(C)c3ccc(C(=O)N[C@@H](CCC(=O)O)C(=O)O)s3)cc2c(=O)[nH]1,inactive,–
CC(=O)N1C[C@H](O)C[C@H]1C(=O)O,inactive,–
CC(N)C12CC3CC(CC(C3)C1)C2 (stereo not given),inactive,–
CC(C)NNC(=O)c1ccncc1,inactive,–
CCN(CC#N)c1cccc(C)c1,inactive,–
CO[Si](C)(OC)c1ccccc1,inactive,–
CCN1CCOCC1,inactive,–
C[C@@H]1C[C@H]2[C@@H]3C[C@H](F)C4=CC(=O)C(Cl)=C[C@]4(C)[C@@]3(F)[C@@H](O)C[C@]2(C)[C@@]1(O)C(=O)CO,inactive,–
CC(CO)(CO)[N+](=O)[O-],inactive,–
CC(C#N)(CCC(=O)O)N=NC(C)(C#N)CCC(=O)O (stereo not given),inactive,–
O=C(c1ccccc1O)c1ccccc1O,inactive,–
CCCCCCCCCCCCCCCCCCO,inactive,–
COc1cc2c(cc1OC)-c1cc3ccc(OC)c(OC)c3c[n+]1CC2,inactive,–
CCOC(=O)C(=O)CCCCCCl,inactive,–
CCNS(=O)(=O)c1ccc(C)cc1,inactive,–
CC(C)C[C@@H](N)C(=O)O,–,6.26% [at 19 µM]

Structure (SMILES),Potency,"activity change, negative = inhibition"
C1CCC2=NCCCN2CC1,inactive,–
CCCC(C)C(=O)OCC (stereo not given),inactive,–
O=S(=O)(O)c1cccc(S(=O)(=O)O)c1,inactive,–
C1CCC2(CCCCO2)OC1,inactive,–
CC(C)(C)C(=O)c1ccccc1,inactive,–
Cc1ncc(COP(=O)(O)O)c(C=O)c1O,inactive,–
CCC(C)(CN(C)C)OC(=O)c1ccccc1 (stereo not given),inactive,–
OCCCCCO,inactive,–
CN(C)CCCN(C)CCCN(C)C,inactive,–
CCCCCC(C)N (stereo not given),inactive,–
CCN1C=CN(C)C1C (stereo not given),inactive,–
C[N+]1(CC2COC(c3ccccc3)(c3ccccc3)O2)CCCCC1 (stereo not given),–,7.79% [at 19 µM]
Cc1ccc(C(=O)c2ccc(CC(=O)O)n2C)cc1,inactive,–
C=CC(=O)OCCCl,inactive,–
O=C(O)CNC(=O)c1ccccc1,inactive,–
Nc1ccn([C@@H]2O[C@H](CO)[C@@H](O)C2O)c(=O)n1 (stereo not given in full),7.7 µM (active),–
CC[N+](CC)(CC(=O)Nc1c(C)cccc1C)Cc1ccccc1 (tested in a mixture with another compound),inactive,–
CCCCN1C=CN(C)C1,–,11.4% [at 19 µM]
CN(C)CCCCCCN(C)C,inactive,–
[O-][n+]1cccc(CO)c1,inactive,–
